Experimental data as given in PubChem BioAssay (Tox21).
Values joined by “and” are separate entries in the source; they are usually repeats but may differ in a detail not shown here. Equal entries are not always repeated. Inconclusive results are not listed. Active and inactive are the calls of the source. Unless noted, calls come from the whole dose curve; as a rule, active = well fitted curve in the direction sought with a large enough effect in the repeat runs; inconclusive = weak or mixed curves; inactive = no such curve, though single readings can be large; an effect the other way counts as inactive or inconclusive.

How the values were obtained:
[1] = biological target: Thyrotropin receptor (Homo sapiens) (UniProt P16473); assay: qHTS assay to identify small molecule agonists of the thyroid stimulating hormone receptor (TSHR) signaling pathway (AID 1224843; calls by dose curve; note: nearly all actives have a fitted effect of over 45% in size; note: potency is the fitted concentration of half-maximal effect)
Sequence of Thyrotropin receptor (Homo sapiens) (P16473 whole entry, looked up): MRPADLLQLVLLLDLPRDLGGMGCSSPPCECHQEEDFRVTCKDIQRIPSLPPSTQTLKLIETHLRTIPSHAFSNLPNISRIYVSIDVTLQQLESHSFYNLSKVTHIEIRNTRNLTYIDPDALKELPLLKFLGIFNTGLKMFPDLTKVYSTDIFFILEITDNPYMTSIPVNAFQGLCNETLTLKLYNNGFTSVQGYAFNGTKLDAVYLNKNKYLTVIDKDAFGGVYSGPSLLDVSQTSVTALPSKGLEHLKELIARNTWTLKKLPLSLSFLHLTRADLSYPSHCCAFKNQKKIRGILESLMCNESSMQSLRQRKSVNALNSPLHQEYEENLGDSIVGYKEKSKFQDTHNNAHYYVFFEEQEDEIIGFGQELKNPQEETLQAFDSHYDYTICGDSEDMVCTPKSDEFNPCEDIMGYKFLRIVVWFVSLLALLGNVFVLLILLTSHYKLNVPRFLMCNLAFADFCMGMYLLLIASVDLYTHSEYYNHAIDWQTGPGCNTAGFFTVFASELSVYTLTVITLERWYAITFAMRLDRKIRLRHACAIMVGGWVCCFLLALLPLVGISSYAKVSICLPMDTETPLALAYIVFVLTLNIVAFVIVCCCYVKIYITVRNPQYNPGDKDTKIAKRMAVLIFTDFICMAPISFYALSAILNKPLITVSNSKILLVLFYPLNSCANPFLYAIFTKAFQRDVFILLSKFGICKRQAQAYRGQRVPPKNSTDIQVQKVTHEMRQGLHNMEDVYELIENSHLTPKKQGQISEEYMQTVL
Procedure, shortened: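 Steps: seed 800 TSHR-HEK293 cells per well; add test compound and hold 30 min at ambient temperature; dispense cAMP-d2 then anti-cAMP cryptate; incubate 1 h at ambient; measure fluorescence intensity.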

[2] = qHTS assay to identify small molecule agonists of the hypoxia (HIF-1) signaling pathway - cell viability counter screen (AID 1224844; calls by dose curve; note: nearly all actives have a fitted effect of over 50% in size; note: potency is the fitted concentration of half-maximal effect)
Procedure, shortened: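 HRE-bla ME-180 cells in medium with 0.5% dialyzed FBS were preincubated 5 hrs at 37C, exposed to compounds for 17 hrs, then viability was read as CellTiter-Glo luminescence after 30 min at room temperature, in the reporter wells.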

[3] = qHTS assay to identify small molecule agonists of the hypoxia (HIF-1) signaling pathway (AID 1224846; active = well fitted activation curve with a large enough effect in the signal ratio in the repeat runs, not every such curve was filed as active; the % refers to the signal ratio)
Procedure, shortened: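 HRE-bla ME-180 cells (beta-lactamase reporter under hypoxia response element) were plated at 2,000 cells/well in medium with 0.5% dialyzed FBS, rested 5 hrs, then given compounds in DMSO for 17 hrs at 37C, 5% CO2. Reporter induction was read with CCF4-AM FRET substrate.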

[4] = qHTS assay to identify small molecule antagonists of the estrogen related receptor (ERR) signaling pathway from Tox21 library (AID 1224848); note: nearly all actives have a fitted effect of over 50% in size; note: potency is the fitted concentration of half-maximal effect
Procedure, shortened: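 Luminescent reporter read-out (ONE-Glo) from NTP's ERR cell line after 18 h treatment at 37 C with DMSO-dissolved Tox21 compounds; cells pre-plated 6 h beforehand at 2,000 per well.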

[5] = qHTS assay to identify small molecule agonists of the estrogen related receptor (ERR) signaling pathway from Tox21 library (AID 1224849; calls by dose curve; note: nearly all actives have a fitted effect of over 15% in size); conditions: ERR reporter cell line, ONE-Glo luciferase, 18 h; at 92.4 µM (top of the series) unless noted
Procedure, shortened: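 ERR reporter cell line (NTP) seeded, rested 6 h at 37 C/5% CO2, then pinned with Tox21 compounds in DMSO. After 18 h at 37 C, ONE-Glo luciferase luminescence was read following 30 min at room temperature.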

[6] = qHTS RealTime-Glo MT Cell Viability Assay in HepG2 cells - 24 hour (AID 1224867); note: nearly all actives have a fitted effect of over 50% in size; note: potency is the fitted concentration of half-maximal effect
Procedure, shortened: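 Viability was tracked continuously by NanoLuc luminescence from prosubstrate reduced by living HepG2 cells, at successive time points over 40 h of compound exposure. Cells with reagent were preincubated 5 h at 37 °C before compound addition.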

[7] = qHTS RealTime-Glo MT Cell Viability Assay in HEK293 cells - 32 hour (AID 1224868); note: nearly all actives have a fitted effect of over 50% in size; note: potency is the fitted concentration of half-maximal effect; for activity change, negative = cytotoxic: top concentration of the series differs between compounds
Procedure, shortened: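 Viability tracked continuously by luminescence as live cells reduce a prosubstrate for NanoLuc; HEK293 cells preincubated 5 h, compound-treated at 37 C, and read at 0, 8, 16, 24, 32 and 40 h.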

[8] = A CellTox Green Cytotoxicity Assay to monitor cytotoxicity in HEK293 cells - 0 hour (AID 1224869); note: nearly all actives have a fitted effect of over 50% in size
Procedure, shortened: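 HEK293 cells premixed with CellTox Green dye were seeded at 600 cells/well and left 5 h at 37 C/5% CO2 before pin transfer of 23 nL compound in DMSO. Fluorescence from dye bound to dead-cell DNA was read during 40 h treatment.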

[9] = qHTS assay to identify small molecule agonists of H2AX (AID 1224845; active = well fitted activation curve with a large enough effect in the signal ratio in the repeat runs, not every such curve was filed as active; the % refers to the signal ratio)
Procedure, shortened: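 Wild-type CHO-K1 cells, plated overnight, exposed 3hr at 37C to 15 concentrations (0.76% DMSO final). Lysed, then HTRF anti-pH2AX (S139) cryptate and anti-H2AX-d2 antibodies, 24 hr room temperature; 665/620 nm emission read.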

[10] = qHTS assay to identify small molecule agonists of H2AX - cell viability counter screen (AID 1224847; calls by dose curve; note: top concentration of the series differs between compounds; nearly all actives have a fitted effect of over 30% in size)
Procedure, shortened: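 For this counter screen, overnight-attached CHO-K1 cells received test compounds (15 concentrations, 0.76% DMSO final); 3 hr later at 37C, CellTiter-Glo reagent was added and luminescence recorded after 30 min at room temperature.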
% is set by controls: 0 for no effect and ±100 for the full control effect.

CCOP(=S)(OCC)SCn1nnc2ccccc2c1=O
inactive: Potency [1] | Potency [2] | outcome [3] | activity change, positive = activation [5] -48.2% | Potency [6] | Potency [8]
active: Potency [4] 27.3 µM | Potency [7] 21.9 µM

C=CC(=O)OCC(C)O (configuration not stated)
inactive: Potency [1] | Potency [9] | Potency [10] | Potency [4] | Potency [6] | Potency [8]

Cl/C=C\C[N+]12CN3CN(CN(C3)C1)C2
inactive: Potency [1] | Potency [9] | outcome [3] | Potency [10] | Potency [4] | activity change, positive = activation [5] -0.401% | Potency [6] | Potency [8]

CCCC(=O)Cl
inactive: Potency [1] | Potency [9] | outcome [3] | Potency [10] | Potency [6] | Potency [7] | Potency [8]

CN1C[C@H](CNC(=O)OCc2ccccc2)C[C@@H]2c3cccc4c3c(cn4C)C[C@H]21
inactive: Potency [1] | Potency [2] | Potency [9] | Potency [10] | Potency [8]
active: Potency [7] 21.3 µM

Clc1ccc(C(OCCN2CCCCC2)c2ccccc2)cc1 (configuration not stated)
inactive: Potency [1] | Potency [9] | outcome [3] | Potency [10] | activity change, positive = activation [5] -17.2% [at 42.5 µM] | Potency [6] | Potency [8]

COC(C)(C)CCC[C@H](C)C/C=C/C(C)=C/C(=O)OC(C)C
inactive: Potency [1] | Potency [2] | outcome [3] | Potency [10] | activity change, positive = activation [5] -23.3% | Potency [6] | Potency [7] | Potency [8]

C[C@@H]1CC[C@H]2[C@@H](C)C(=O)O[C@@H]3O[C@@]4(C)CC[C@@H]1[C@]32OO4
active: Potency [4] 0.944 µM
inactive: Potency [1] | Potency [2] | outcome [3] | Potency [10] | activity change, positive = activation [5] -38.3% [at 42.5 µM] | Potency [6] | Potency [7] | Potency [8]

C=CC(=O)OCCCCO
active: activity change, positive = activation [5] 68.3%
inactive: Potency [1] | Potency [2] | Potency [10] | Potency [4] | Potency [6] | Potency [7] | Potency [8]

CCOC(=O)[C@]1(c2ccccc2)Oc2ccccc2[C@@H]1N
inactive: Potency [1] | Potency [2] | Potency [9] | Potency [6] | Potency [8]

ClCc1ccccc1
inactive: Potency [1] | Potency [9] | outcome [3] | Potency [10] | Potency [6] | Potency [7] | Potency [8]

COC1=CC(=O)O[C@@H](CCc2ccccc2)C1
inactive: Potency [1] | Potency [9] | outcome [3] | Potency [10] | activity change, positive = activation [5] -29.7% | Potency [6] | Potency [7] | Potency [8]

N#C/C(N)=C(/N)C#N
inactive: Potency [1] | Potency [2] | outcome [3] | Potency [10] | Potency [4] | activity change, positive = activation [5] 0.178% | Potency [6] | Potency [7] | Potency [8]

ClP(Cl)(Cl)(Cl)Cl
inactive: Potency [1] | Potency [2] | outcome [3] | Potency [10] | Potency [4] | activity change, positive = activation [5] 0.0891% | Potency [8]

c1cc2ccc3cccc4ccc(c1)c2c34
active: Potency [1] 7.19 µM | Potency [4] 50.9 µM
inactive: Potency [2] | outcome [3] | Potency [10] | activity change, positive = activation [5] -47.4% | Potency [6] | Potency [7] | Potency [8]

NC(=O)CI
active: Potency [2] 35 µM | Potency [6] 13.9 µM
inactive: Potency [1] | Potency [9] | Potency [4] | activity change, positive = activation [5] -20% | Potency [8]

NCC(CC(=O)O)c1ccc(Cl)cc1 (configuration not stated)
inactive: activation [1] 16.4% [at 0.349 µM] | activity change, negative = cytotoxicity [2] -2.38% [at 0.29 µM] | activation (H2AX phosphorylation) [9] 0.429% [at 0.582 µM] | activity change, negative = cytotoxicity [10] -1.04% [at 0.582 µM] | activity, negative = inhibition [4] 4.98% [at 0.349 µM] | activity change, positive = activation [5] 2.78% [at 0.349 µM] | activity change, negative = cytotoxicity [6] -0.0323% [at 0.29 µM] | activity change, negative = cytotoxic [7] 7.97% [at 0.29 µM] | cytotoxicity [8] -11.1% [at 0.29 µM]

CCOP(=O)(OCC)SCCSCC
inactive: Potency [1] | Potency [2] | outcome [3] | Potency [10] | Potency [4] | activity change, positive = activation [5] -5.82% and 8.45% | Potency [6] | Potency [7] | Potency [8]

CCCCCCCCOC(=O)c1ccc(C(=O)OCCCCCCCC)c(C(=O)OCCCCCCCC)c1
inactive: Potency [1] | Potency [9] | outcome [3] | Potency [10] | Potency [6] | Potency [7] | Potency [8]

NS(=O)(=O)C(F)(F)C(F)(F)C(F)(F)C(F)(F)C(F)(F)C(F)(F)C(F)(F)C(F)(F)F
inactive: Potency [1] | Potency [9] | outcome [3] | Potency [10] | Potency [4] | activity change, positive = activation [5] -39.9% | Potency [6] | Potency [7] | Potency [8]

CC(C)(OO)c1ccccc1
inactive: Potency [2] | outcome [3] | Potency [10] | Potency [4] | activity change, positive = activation [5] 4.39% | Potency [6] | Potency [7] | Potency [8]
active: Potency [1] 34.4 µM
